Experimental data published in PubChem BioAssay (EPA / NIEHS).
Inconclusive results are not listed. Calls of active or inactive are those of the source. How the source made its calls, unless noted: active means hit-call score of the fitted dose curve at least 0.9, where 1 is the maximum; inconclusive means response in the unintended direction; inactive means score below 0.9.

Tests used:
[1] = TOX21_p53_BLA_p2_viability: Viability Assessment in the Tox21 HCT-116 p53 Agonism Beta-lactamase Assay, Phase 2 (AID 2283591);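 further: actives lower the ATP signal meaning cytotoxicity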
Summary of the method: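 HCT-116 p53-bla cells (4000/well) rested 5 h at 37C, then received compounds in DMSO (217-fold dilution) for 16 h at 37C, 5% CO2. After the CCF4 read, CellTiter-Glo was added; ATP luminescence was read after 30 min at room temperature.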

[2] = target: Cellular tumor antigen p53 (Homo sapiens) (UniProt P04637); assay: TOX21_p53_BLA_p2_ratio: Tox21 HCT-116 p53 Agonism Beta-lactamase Assay, Ratio, Phase 2 (AID 2283592)
Summary of the method: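 First, HCT116 reporter cells settle for 5 h at 37C. Next, DMSO compound solutions are pinned in (217-fold dilution) and left 16 h. Finally, CCF4-AM substrate is loaded 2 h at room temperature and the 460/530 nm ratio read.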

[3] = TOX21_p53_BLA_p3_viability: Viability Assessment in the Tox21 HCT-116 p53 Agonism Beta-lactamase Assay, Phase 3 (AID 2283593);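 further: cells exposed to compound for 16 h before reading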
Summary of the method: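 HCT-116 cells (4000/well) rested 5 h at 37C, then got DMSO compounds by pin tool (217-fold dilution) for 16 h at 37C, 5% CO2. After the bla read, CellTiter-Glo was added and luminescence read at 30 min, room temperature.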

[4] = target: Cellular tumor antigen p53 (Homo sapiens) (UniProt P04637); assay: TOX21_p53_BLA_p3_ratio: Tox21 HCT-116 p53 Agonism Beta-lactamase Assay, Ratio, Phase 3 (AID 2283596)
Summary of the method: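 Cells were seeded at 4000/well, rested 5 h at 37C, then dosed with DMSO compound solutions (217-fold dilution) for 16 h. CCF4-AM substrate was loaded for 2 h at room temperature, and the 460/530 nm emission ratio was fitted for gain of signal versus DMSO.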

[5] = target: Cellular tumor antigen p53 (Homo sapiens) (UniProt P04637); assay: TOX21_p53_BLA_p5_ratio: Tox21 HCT-116 p53 Agonism Beta-lactamase Assay, Ratio, Phase 5 (AID 2283599)
Summary of the method: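 HCT-116 cells carrying a p53-inducible beta-lactamase reporter were seeded at 4000 cells/well and dosed after 5 h with compound in DMSO (217-fold dilution). After 16 h at 37C, CCF4-AM substrate was added for 2 h, and the 460/530 nm emission ratio was scored as gain-of-signal versus DMSO.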

[6] = target: Cellular tumor antigen p53 (Homo sapiens) (UniProt P04637); assay: TOX21_p53_BLA_p4_ratio: Tox21 HCT-116 p53 Agonism Beta-lactamase Assay, Ratio, Phase 4 (AID 2283601)
Summary of the method: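 HCT116 cells carrying an inducible beta-lactamase reporter were plated at 4000 cells/well, rested 5 h, then exposed to compounds in DMSO (217-fold dilution) for 16 h at 37C. CCF4-AM substrate was loaded 2 h at room temperature; 460/530 nm emission ratio scored gain-of-signal versus DMSO.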

[7] = CCTE_Deisenroth_AIME_96WELL_CTox_Active: Cytotoxicity Assessment (CTOX) in CCTE's 96-well Estrogen Receptor Transactivation Assay with AIME metabolic competence (metabolism positive), Deisenroth Lab (AID 2284028)
Summary of the method: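 Cytotoxicity in VM7Luc4E2 breast cells after 24 h exposure to medium from a 2 h metabolic pre-incubation with induced rat hepatic S9 in alginate microspheres; fluorescent live-cell protease readout, 10-point series 0.002–200 uM, n=4.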

[8] = CCTE_Deisenroth_AIME_96WELL_CTox_Inactive: Cytotoxicity Assessment (CTOX) in CCTE's 96-well Estrogen Receptor Transactivation Assay without AIME metabolic competence (metabolism negative), Deisenroth Lab (AID 2284029)
Summary of the method: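 Metabolism-negative mode: alginate-water lids without rat S9, 2 h pre-incubation of 10-point series (0.002 - 200 uM). Conditioned medium on VM7Luc4E2 cells 24 h; loss of fluorescent live-cell protease signal marks cytotoxicity.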

[9] = ACEA_ER_AUC_viability: ACEA Biosciences xCELLigence Real-Time Cell Analysis on Estrogen Receptor Agonism for Viability (AID 2283782);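 further: hit means loss of impedance signal meaning reduced cell growth or viability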
Summary of the method: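 Continuous-exposure impedance cell analysis uses T-47D cells in charcoal-stripped serum, eight 1:4 dilutions topping at 100 uM final, biological duplicate. Area under the growth curve at 80 h is fitted against DMSO baseline.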

[10] = CCTE_Harrill_HTTr_Viability_MCF7: CCTE's 6-hour Cell Viability Assessment for the High-Throughput Transcriptomics (HTTr) Platform, in MCF-7 cells cultured in DMEM + 10% fetal bovine serum, Harrill Lab (AID 2284010; active means hit-call score of the fitted dose curve at least 0.9, where 1 is the maximum; inactive means score below 0.9)
Summary of the method: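 Read-out is propidium iodide gain of signal by high-content imaging, reflecting membrane integrity loss. Measurements are taken 6 h after dosing, eight concentrations per chemical, with DMSO serving as baseline for bidirectional curve fitting.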

[11] = TOX21_p53_BLA_p5_viability: Viability Assessment in the Tox21 HCT-116 p53 Agonism Beta-lactamase Assay, Phase 5 (AID 2283600)
Summary of the method: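 Decreased CellTiter-Glo luminescence denotes lost viability. Exposure: 16 h at 37C, 5% CO2, with compounds from DMSO stocks diluted 217-fold in wells of 4000 cells.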

THRA (gene 7067) = THRA (gene 7067) (UniProt P10827); assay: TOX21_TRA_COA_Antagonist_Followup_ratio: Tox21 Thyroid Hormone Receptor alpha Antagonism through Coactivator Recruitment Follow-Up Assay, Ratio (AID 2283953)
Summary of the method: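 GST-TRα LBD 2.5 nM, BSA 0.10%, + cpd; then FITC-SRC-2 peptide 200 nM + Tb-anti-GST Ab 2 nM. TR-FRET ratio 520/495 nm. Norm: DMSO = 0%, T3 = 100%.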

[12] = TOX21_TRB_BLA_Antagonist_Followup_viability: Viability Assessment in the Tox21 Thyroid Hormone Receptor beta Antagonism Beta-lactamase (BLA) Follow-Up Assay (AID 2283961)
Summary of the method: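 HEK293T cells with GAL4-human TRβ LBD and UAS-bla reporter, 3,000 cells/well in 2% charcoal-stripped FBS medium; 11-point concentrations in triplicate, 18 h at 37C. Viability from ATP by CellTiter-Glo luminescence, 30 min RT, same plates.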

[13] = target: Retinoic acid receptor RXR-alpha (Homo sapiens) (UniProt P19793); assay: TOX21_TR_RXR_BLA_Antagonist_Followup_ratio: Tox21 Thyroid Hormone Receptor beta Retinoid X Receptor alpha (RXRa) Antagonism Beta-lactamase (BLA) Follow-Up Assay, Ratio (AID 2283972)
Summary of the method: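 RXRa-UAS-bla HEK293T cells, 2,500/well in phenol red-free DMEM with 2% charcoal-stripped FBS, 5 h attachment, then compounds (11 concentrations, triplicate) for 16 h at 37C; FRET-B/GCCF4-AM substrate 2 h RT; 460:530 nm ratio, loss of signal vs DMSO.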

[14] = TOX21_p53_BLA_p4_viability: Viability Assessment in the Tox21 HCT-116 p53 Agonism Beta-lactamase Assay, Phase 4 (AID 2283597);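 further: hits lower the luminescence signal meaning cytotoxicity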
Summary of the method: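 4000 HCT116 cells per well; 5 h attachment; compounds from DMSO, 217-fold dilution; 16 h at 37C. Then CCF4-AM, 2 h RT, followed by CellTiter-Glo, 30 min RT, luminescence. Decrease = cytotoxicity.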

Measured: outcome

Cellular tumor antigen p53 (Homo sapiens), sequence (P04637 whole entry, looked up): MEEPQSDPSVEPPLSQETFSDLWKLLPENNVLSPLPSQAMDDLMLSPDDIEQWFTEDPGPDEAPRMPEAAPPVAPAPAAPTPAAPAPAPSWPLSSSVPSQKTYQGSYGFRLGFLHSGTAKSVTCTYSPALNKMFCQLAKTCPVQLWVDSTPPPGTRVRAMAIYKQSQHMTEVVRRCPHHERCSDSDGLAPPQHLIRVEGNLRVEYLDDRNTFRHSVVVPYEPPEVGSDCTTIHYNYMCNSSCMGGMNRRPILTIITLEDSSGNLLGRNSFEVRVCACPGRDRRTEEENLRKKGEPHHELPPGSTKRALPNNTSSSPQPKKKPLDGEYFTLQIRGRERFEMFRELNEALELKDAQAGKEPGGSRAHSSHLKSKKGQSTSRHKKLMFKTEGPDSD
Retinoic acid receptor RXR-alpha (Homo sapiens), sequence (P19793 whole entry, looked up): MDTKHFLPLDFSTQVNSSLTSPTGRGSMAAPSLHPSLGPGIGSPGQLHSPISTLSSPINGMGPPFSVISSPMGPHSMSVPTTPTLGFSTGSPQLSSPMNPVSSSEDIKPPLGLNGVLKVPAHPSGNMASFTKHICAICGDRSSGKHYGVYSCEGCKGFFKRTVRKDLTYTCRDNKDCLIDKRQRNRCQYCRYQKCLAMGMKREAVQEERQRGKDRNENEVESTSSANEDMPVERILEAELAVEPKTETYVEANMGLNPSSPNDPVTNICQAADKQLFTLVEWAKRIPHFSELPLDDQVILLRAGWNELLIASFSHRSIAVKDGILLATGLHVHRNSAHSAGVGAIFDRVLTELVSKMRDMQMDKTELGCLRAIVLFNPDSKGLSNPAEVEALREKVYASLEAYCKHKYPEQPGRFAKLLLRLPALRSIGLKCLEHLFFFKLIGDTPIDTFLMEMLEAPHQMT
THRA (gene 7067), sequence (P10827 whole entry, looked up, the tested form may be a part): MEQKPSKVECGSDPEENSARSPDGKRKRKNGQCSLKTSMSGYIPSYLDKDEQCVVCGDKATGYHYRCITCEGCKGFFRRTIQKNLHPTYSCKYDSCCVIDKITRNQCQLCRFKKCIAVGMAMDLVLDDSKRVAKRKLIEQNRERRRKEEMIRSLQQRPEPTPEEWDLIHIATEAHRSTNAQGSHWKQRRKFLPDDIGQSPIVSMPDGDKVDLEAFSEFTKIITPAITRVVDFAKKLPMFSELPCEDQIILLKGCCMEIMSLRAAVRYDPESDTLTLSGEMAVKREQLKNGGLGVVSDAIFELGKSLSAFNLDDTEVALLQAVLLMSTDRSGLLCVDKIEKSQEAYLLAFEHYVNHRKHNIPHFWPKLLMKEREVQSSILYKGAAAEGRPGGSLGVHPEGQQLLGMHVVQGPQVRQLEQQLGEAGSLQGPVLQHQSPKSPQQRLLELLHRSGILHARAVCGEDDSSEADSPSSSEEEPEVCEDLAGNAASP

CC(C)(c1ccccc1)c1ccccc1
inactive: [1] | [2] | [3] | [4] | [5] | [6] | [7] | [8]

COc1ccc2cc([C@H](C)C(=O)O)ccc2c1
inactive: [1] | [2] | [3] | [4] | [5] | [6] | [9] | [10]

C(=C/c1ccccc1)/c1ccccc1
inactive: [1] | [2] | [3] | [4] | [11]

CC(C)(O)C#CC(C)(C)O
inactive: [1] | [2] | [3] | [4] | [11]

COc1cc2c(cc1OC)CC(=O)N(CCCN(C)C[C@H]1Cc3cc(OC)c(OC)cc31)CC2
inactive: [1] | [2] | [3] | [4] | [11]

CCC1C(=O)OCC1Cc1cncn1C (stereo not given)
inactive: [1] | [2] | [3] | [4] | [11] | [6]

[O]=[Zr]
inactive: [1] | [2] | [3] | [4] | [11]

CC(=O)OCC(=O)[C@@]1(O)CCC2C3CCC4=CC(=O)CC[C@]4(C)C3C(O)C[C@@]21C (stereo not given in full)
inactive: [1] | [2] | [3] | [4] | [6]

C1OCOCO1
inactive: [1] | [2] | [3] | [4] | [11] | [6]

CC1(C)S[C@@H]2[C@H](NC(=O)C(N)c3ccccc3)C(=O)N2[C@H]1C(=O)OC1OC(=O)c2ccccc21 (stereo not given in full)
not listed: [7] | [8] | [9] | [10] | [11] | [14]
inactive: all other assays above

CC(=O)O[C@H]1C[C@@H]2CC[C@@H]3[C@H](CC[C@@]4(C)[C@H]3C[C@H]([N+]3(C)CCCCC3)[C@@H]4OC(C)=O)[C@@]2(C)C[C@@H]1N1CCCCC1
inactive: [1] | [2] | [3] | [4] | [11] | [6]

SCCSCCS
inactive: [1] | [2] | [3] | [4] | [11] | [6]

CO[C@@]1(NC(=O)CSCC#N)C(=O)N2C(C(=O)O)=C(CSc3nnnn3C)CS[C@@H]21
inactive: [1] | [2] | [3] | [4] | [5] | [6]

Cc1cccc2cccnc12
inactive: [1] | [2] | [3] | [14]

CCCCC[C@H](O)/C=C/[C@H]1[C@H](O)CC(=O)[C@@H]1C/C=C\CCCC(=O)O
inactive: [1] | [2] | [3] | [4] | [11] | [6]

COc1ccc(C(=O)N2CCN(CC(=O)N3CCOCC3)CC2)cc1
inactive: [1] | [2] | [3] | [4] | [11] | [6]

O=C1C2CC3CC1CC(O)(C3)C2
inactive: [1] | [2] | [3] | [4] | [6]

CCCC(CCC)C(N)=O
inactive: [1] | [2] | [3] | [4] | [6]

C1CCN(CN2CCCCC2)CC1
inactive: [1] | [2] | [3] | [4] | [6]

O=C(CCCN1CCN(c2ccccn2)CC1)c1ccc(F)cc1
inactive: [1] | [2] | [3] | [4] | [11] | [6]

NC(=O)c1ncn([C@@H]2O[C@H](CO)[C@@H](O)[C@H]2O)c1N
inactive: [1] | [2] | [3] | [4] | [11] | [6]

Cc1ccccc1OCC(O)CO (stereo not given)
inactive: [1] | [2] | [3] | [4] | [11] | [6]

Cc1c(NC(C)C)c(=O)n(-c2ccccc2)n1C
inactive: [1] | [2] | [3] | [4] | [11] | [6]

O=C1CCC(=O)O1
inactive: [1] | [2] | [3] | [14] | [5]

CC1=C(O)C(=O)OC1C (stereo not given)
inactive: [1] | [2] | [3] | [14] | [5] | [11]

COc1cc(Br)c(C[N+]2(CCOCCC3CCC4CC3C4(C)C)CCOCC2)cc1OC (stereo not given)
inactive: [1] | [2] | [3] | [14] | [5] | [11]

O=C(CCCCC(=O)Nc1c(I)cc(I)c(C(=O)O)c1I)Nc1c(I)cc(I)c(C(=O)O)c1I
inactive: [1] | [2] | [3] | [14] | [5]

C[N+]1(C)CCC(OC(=O)C(O)(c2ccccc2)C2CCCC2)C1 (stereo not given)
inactive: [1] | [2] | [3] | [14] | [5] | [11] | [6]

O=C(O)COc1ccc(C(=O)c2cccs2)c(Cl)c1Cl
inactive: [1] | [2] | [3] | [14] | [5] | [11] | [6]

CC1(C)C2CC[C@]3(C)[C@H](C(=O)C=C4[C@@H]5C[C@@](C)(C(=O)O)CC[C@]5(C)CC[C@]43C)[C@@]2(C)CC[C@@H]1O[C@H]1O[C@H](C(=O)O)[C@@H](O)[C@H](O)[C@H]1O[C@@H]1O[C@H](C(=O)O)[C@@H](O)[C@H](O)[C@H]1O (stereo not given in full)
inactive: [1] | [2] | [3] | [14]

C[C@H]1C[C@H]2[C@@H]3CCC4=CC(=O)C=C[C@]4(C)[C@H]3C(=O)C[C@]2(C)[C@@]1(O)C(=O)CO
inactive: [1] | [2] | [3] | [14] | [5]
